# Measured values: ChEMBL document CHEMBL3988442, “University of Dundee, Small-Polar-MMV Screening Library” (2021)
# About 1,000 (1.4%) of roughly 69,000 compounds showed an effect of 50% or more. The list comes from a sample in which strong results are over-represented; it also holds similar structures and randomly drawn compounds.
# Test system: Leishmania donovani
# Assay: Leishmania intramacrophage assay
# Format: functional, organism-based
# Set-up: scale not given: in the data most compounds retested in dose-response had high values
SMILES,"Percent Effect (30.3 µM, […])","Percent Effect (30 µM, 30.03 µM)"
c1ccc(N2CCCC3(CCN(Cc4nccs4)C3)C2)nc1 (centres undefined),–,40.77%
Fc1cnc(N2CCCC3(CN(Cc4cccs4)CCO3)C2)nc1.O=C(O)C(F)(F)F (centres undefined),-13.69%,–
Cn1nc(CN2CCCCC(N)C2)c2c(Cl)cccc21 (centres undefined),74.89%,–
O=C(O)C(F)(F)F.c1cnc(N2CCCC3(CCN(CC4CCC4)C3)C2)nc1 (centres undefined),67.66%,–
Cc1c(C2N3C[C@]4(C)CN2C[C@](C)(C3)C4=O)[nH]c(=O)[nH]c1=O (some centres undefined),18.9%,–
c1ccc(CCN2C[C@@H]3OCCN(c4ncccn4)[C@@H]3C2)cc1,6.788%,–
CC[C@H](C)[C@@H](CO)NC(C)Cc1ccccc1F (some centres undefined),2.411%,–
COCC(=O)N1CCC2(CCN(Cc3cccnc3)C2)CC1.O=C(O)C(F)(F)F.O=C(O)C(F)(F)F,22.03%,–
O=C(C[C@@H]1COC[C@H]2CN(Cc3cccnc3)C[C@@H]12)NCC1CC1.O=C(O)C(F)(F)F.O=C(O)C(F)(F)F,18.63%,–
Cc1cc(CN2C[C@@H]3COC[C@]3(CN(C)C)C2)no1.O=C(O)C(F)(F)F.O=C(O)C(F)(F)F,–,-27.07%
Cl.NC(CC1CCCCC1)c1ccccc1 (centres undefined),68.07%,–
CC(C)(C)NC(=O)CNc1ccc(C#N)c(C(F)(F)F)c1,3.3%,–
Cl.Cl.c1cc(COC[C@@H]2CCC[C@@]23CNCCO3)ccn1,–,8.265%
Cc1cc(CNC2(c3ccccc3)CCCCC2)on1,51.47%,–
Cl.O=C1CC2(CCCNC2)C(=O)N1Cc1ccccc1 (centres undefined),–,10.36%
CC(C)CN1CCC2(CC1)C(=O)Nc1ccc(C(=O)NC(C)C)cc12.O=C(O)C(F)(F)F,-1.007%,–
Cc1nc(C2(NCc3cccc(F)c3F)CCCCC2)no1,15.79%,–
Cc1ncc2c(c1-c1noc(-c3cscn3)n1)CCNC2,-9.596%,–
O=C(O)C(F)(F)F.O=C(O)C(F)(F)F.c1cncc(CO[C@H]2CN(Cc3ccco3)[C@@H]3COC[C@H]23)c1,63.54%,–
O=C(O)C(F)(F)F.O=C(O)C(F)(F)F.O=C(O)C(F)(F)F.c1cncc(CN2CCO[C@H]3[C@H](OCCN4CCCC4)CC[C@@H]32)c1,-1.777%,–
CCCN1CC[C@@H]2OC[C@H](C(=O)Nc3cccnc3)C[C@@H]2C1.O=C(O)C(F)(F)F.O=C(O)C(F)(F)F,21.37%,–
Cc1noc([C@@H]2C[C@H]3OCC[C@H]3N(C(C)C)C2)n1.O=C(O)C(F)(F)F,-1.476%,–
Cc1noc(C)c1CN1C[C@H]2CN(Cc3cccc(F)c3)C[C@H]2C1.O=C(O)C(F)(F)F.O=C(O)C(F)(F)F,50.84%,–
CC(C)NC(=O)[C@@H]1C[C@H]2NCC[C@H]2O1.Cl,56.79%,–
O=C(O)C(F)(F)F.O=C(O)C(F)(F)F.O=C(O)C(F)(F)F.O=C1C[C@@H]2[C@H](CCN2Cc2ccccn2)N1Cc1ccncc1,27.44%,–
CC(C)(O)CNc1ccc(C#N)c(C(F)(F)F)c1,100.1%,–
Cc1ccc(N2CCO[C@H]3CN(Cc4ccccn4)C[C@H]32)nn1.O=C(O)C(F)(F)F.O=C(O)C(F)(F)F.O=C(O)C(F)(F)F,63.6%,–

SMILES,"Percent Effect (30.3 µM, […])","Percent Effect (30 µM, 30.03 µM)"
O=C(Nc1cccnc1)[C@H]1C[C@H]2OCC[C@H]2N(CC2CC2)C1.O=C(O)C(F)(F)F.O=C(O)C(F)(F)F,5.172%,–
Cn1ccnc1CN1C[C@@H]2OCCN(c3ncccn3)[C@@H]2C1,50.19%,–
O=C(O)C(F)(F)F.O=C(O)C(F)(F)F.c1ccc(CN2CCN3C[C@H](Oc4cncnc4)C[C@H]3C2)nc1,2.199%,–
O=C(Cc1ccncc1)N1C[C@H]2CC[C@@H]1CN(Cc1cccnc1)C2,24.39%,–
CNC(=O)[C@@H]1[C@H]2CNCCN2C[C@H]1c1ccccc1,3%,–
CC(C)N1CC[C@@H]2OC[C@H](C(=O)Nc3cccnc3)C[C@@H]2C1.O=C(O)C(F)(F)F.O=C(O)C(F)(F)F,-12.98%,–
N#Cc1ccc(N2CCC(OC3CCOCC3)CC2)cc1Cl,58.7%,–
Cc1cccc(NC(=O)N2CCC(CO)(Nc3ccccc3)CC2)c1,33.34%,–
CC(N)Cc1ccccc1Sc1ccccc1.O=C(O)/C=C\C(=O)O (centres undefined),100.2%,–
Cc1nnc([C@H]2C[C@@H]3CCN(Cc4cc(C)on4)C[C@H]3O2)[nH]1,19.71%,–
Cc1ccc(CN2CCC3(CC2)C(=O)Nc2ccccc23)s1.O=C(O)C(F)(F)F,7.529%,–
CCOc1ccc(-c2cc(CCN)ccc2OC)cc1,-5.145%,–
CCCn1cc(C(=O)NCCS(N)(=O)=O)c2ccccc21,23.59%,–
CC(C)N(C)Cc1cncc2c1CCN(Cc1ccoc1)C2.Cl.Cl.Cl,28.71%,–
CCCn1cc(C(=O)NCCCC(N)=O)c2ccccc21,41.21%,–
CCN1CCC2(CC1)C(=O)Nc1ccc(C(=O)NC)cc12.O=C(O)C(F)(F)F,1.318%,–
COc1ccc(-c2ccccc2CCN)c(OC)c1,75.35%,–
O=C(NC1CCC1)[C@H]1C[C@H]2NCCO[C@@H]2C1,13.25%,–
CCOc1ccc(C2SCC(=O)Nc3c2c(=O)[nH]n3C(C)C)cc1 (centres undefined),-0.8562%,–
CNC(=O)CN1CCC12CCN(C(=O)Cc1ccccc1)C2.O=C(O)C(F)(F)F (centres undefined),9.106%,–
COc1ccccc1CC(=O)N1C[C@H]2CC[C@@H]1CN(Cc1cscn1)C2,-17.19%,–
Fc1cccnc1O[C@@H]1CN(Cc2ccco2)[C@@H]2CCCO[C@@H]21.O=C(O)C(F)(F)F.O=C(O)C(F)(F)F,0.2133%,–
CN(C)c1nccc(N2CCO[C@H]3CN(Cc4ccsc4)C[C@H]32)n1.O=C(O)C(F)(F)F,–,28.84%
Cc1cccc(CN2C[C@H](OCc3ccccn3)[C@H]3COC[C@H]32)n1.O=C(O)C(F)(F)F.O=C(O)C(F)(F)F,10.8%,–
Cc1cc(CN2CC[C@@H]3O[C@@H](c4nnc(C)o4)C[C@H]3C2)no1,55.35%,–
Cc1cccc(CN2CCN3C[C@H](Oc4cncnc4)C[C@H]3C2)n1.O=C(O)C(F)(F)F.O=C(O)C(F)(F)F,42.71%,–
CN1C[C@H](NC(=O)c2cscn2)[C@@H]2OCCC[C@@H]21.O=C(O)C(F)(F)F,54.94%,–

SMILES,"Percent Effect (30.3 µM, […])","Percent Effect (30 µM, 30.03 µM)"
O=C(O)C(F)(F)F.O=C(O)C(F)(F)F.c1cncc(COC[C@@H]2CCC[C@]23CNCCO3)c1,27.95%,–
CN(C)C[C@H]1C[C@@H]2CN(Cc3ccoc3)C[C@@H]2O1.O=C(O)C(F)(F)F.O=C(O)C(F)(F)F,4.803%,–
Cc1noc(C)c1CN1CCCC2(CCN(C(=O)NC3CC3)C2)C1.O=C(O)C(F)(F)F (centres undefined),–,17.52%
COc1ncccc1CN1C[C@H]2CCN(c3ncccn3)C[C@H]2C1.O=C(O)C(F)(F)F,28.82%,–
O=C(C1CCOC1)N1CCC2(CCNCC2)C1 (centres undefined),11.74%,–
C[C@@H]1C(=O)NC[C@H]2CN(Cc3ccsc3)C[C@H]21.O=C(O)C(F)(F)F,–,28.53%
CCN1C[C@H]2[C@@H](C1)N(S(=O)(=O)c1cccnc1)CC[C@H]2OC.O=C(O)C(F)(F)F.O=C(O)C(F)(F)F,–,-25.11%
O=C(O)C(F)(F)F.c1cnc(N2CCC3(CCCN(CC4CC4)C3)CC2)nc1,32.8%,–
CCCN1CCC[C@]2(CCC(=O)N2Cc2ccncc2)[C@H]1CC.O=C(O)C(F)(F)F.O=C(O)C(F)(F)F,-2.592%,–
Cl.NC(Cc1nc(-c2ccccc2)no1)c1ccccc1 (centres undefined),-5.876%,–
N#Cc1ccc(NC2CCN(c3ncccn3)CC2)cc1Cl,-22.27%,–
c1ccc(CN2C[C@@H]3OCCN(c4cccnc4)[C@@H]3C2)nc1,55.81%,–
O=C(Cc1cnccn1)N1C[C@H]2CC[C@@H]1CN(Cc1cscn1)C2,50.19%,–
O=C(Nc1ccc(F)cc1)N1CCC(CO)(Nc2ccccc2)CC1,1.566%,–
O=C(O)C(F)(F)F.O=C(O)C(F)(F)F.O=C(O)C(F)(F)F.c1ccc(CN2C[C@@H]3OCCN(c4ncccn4)[C@@H]3C2)nc1,–,-0.09782%
COCCN1C[C@@H]2COC[C@@H](CC(=O)NCc3cccnc3)[C@@H]2C1.O=C(O)C(F)(F)F.O=C(O)C(F)(F)F,44.79%,–
CN1CCCCC1c1cncc(Cl)n1.Cl (centres undefined),9.533%,–
CCS(=O)(=O)N1CCc2c(COCCN(C)C)cncc2C1.O=C(O)C(F)(F)F.O=C(O)C(F)(F)F,30.88%,–
Cc1cc(CN2CC[C@H]3C[C@@H](c4nccs4)O[C@@H]3C2)no1,12.1%,–
Cc1ccc(CN2C[C@@H]3CCN(Cc4ccncc4)C(=O)[C@H]3C2)s1.O=C(O)C(F)(F)F.O=C(O)C(F)(F)F,7.943%,–
CN(C)C[C@H]1C[C@@H]2CN(Cc3ccco3)C[C@@H]2O1.O=C(O)C(F)(F)F.O=C(O)C(F)(F)F,-9.327%,–
O=C(O)C(F)(F)F.O=C(O)C(F)(F)F.c1cnc(N2CCCC3(CCN(CC4CC4)C3)C2)nc1 (centres undefined),29.01%,–
O=C(O)C(F)(F)F.O=C(O)C(F)(F)F.O=C(c1ccco1)N1CCN2C[C@H](OCc3cccnc3)C[C@H]2C1,15.93%,–
NCC1[C@H]2CN(Cc3cccc(Cl)c3)C[C@@H]12 (some centres undefined),88.17%,–
Fc1cccc(CN2C[C@@H]3CN(c4ncccn4)C[C@@H]3C2)c1.O=C(O)C(F)(F)F.O=C(O)C(F)(F)F,8.696%,–
